# UBC13 inh = inhibitors of human UBC13 polyubiquitin chain formation. P61088. TR-FRET. inhibition, % at 20 µM. 0.47% of 330,000 active; in the data active means inhibition above about 45%, passing the limit was not always enough
# RAD54 branch = inhibitors of human RAD54 branch migration; RAD54 Holliday junction branch migration, FAM/BHQ fluorescence; inhibition, % at 10.4 µM; Q92698; 0.14% of 360,000 active;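 active means mean normalized replicate activity at least 40 and at least half of replicates scoring 40 or more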;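 further: 0% = median of neutral control wells and 100% = median of positive control wells; inhibitors cause a drop in the FAM fluorescence signal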
# RAD52 inh = RAD52 (human) annealing inhibition; P43351; recombinant RAD52 DNA annealing, FRET fluorescence; inhibition, % at 18.7 µM; 0.46% of 360,000 active; AID 651710;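 active means every replicate showing at least 50% inhibition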
# DNA FID counter = fluorescent intercalator displacement, NS3 helicase counter-screen; DNA fluorescent intercalator displacement, fluorescence; inhibition, % at 7.9 µM; 0.17% of 290,000 active; in the data active means inhibition above about 37%;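 further: 0% = vehicle and 100% = reference compound; higher means more ethidium bromide displaced from hairpin DNA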
# MIN6 prolif-1 = inducers of beta-cell replication in MIN6 cells; MIN6 cells proliferation, ATPlite luminescence, 48 h; cells starved in 0.2% serum; 100% = growth in 10% serum; proliferation, % at 10 µM; 0.29% of 330,000 active; AID 2380;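 active means compounds whose signal lies at least 3.5 SD above the mean of all wells on their plate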;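 further: 0% = DMSO-treated cells in low-serum medium and 100% = 10% serum control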
# PREPL inhibitor = inhibits the human prolyl oligopeptidase-like enzyme | Q4J6C6 | recombinant PREPL, fluorescence polarization activity-based probe | inhibition, % at 5.96 µM | 0.68% of 320,000 active; in the data active means inhibition above about 43%;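 further: 0% = enzyme with DMSO and 100% = wells lacking enzyme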
# Target sequence (Q4J6C6 whole entry, looked up): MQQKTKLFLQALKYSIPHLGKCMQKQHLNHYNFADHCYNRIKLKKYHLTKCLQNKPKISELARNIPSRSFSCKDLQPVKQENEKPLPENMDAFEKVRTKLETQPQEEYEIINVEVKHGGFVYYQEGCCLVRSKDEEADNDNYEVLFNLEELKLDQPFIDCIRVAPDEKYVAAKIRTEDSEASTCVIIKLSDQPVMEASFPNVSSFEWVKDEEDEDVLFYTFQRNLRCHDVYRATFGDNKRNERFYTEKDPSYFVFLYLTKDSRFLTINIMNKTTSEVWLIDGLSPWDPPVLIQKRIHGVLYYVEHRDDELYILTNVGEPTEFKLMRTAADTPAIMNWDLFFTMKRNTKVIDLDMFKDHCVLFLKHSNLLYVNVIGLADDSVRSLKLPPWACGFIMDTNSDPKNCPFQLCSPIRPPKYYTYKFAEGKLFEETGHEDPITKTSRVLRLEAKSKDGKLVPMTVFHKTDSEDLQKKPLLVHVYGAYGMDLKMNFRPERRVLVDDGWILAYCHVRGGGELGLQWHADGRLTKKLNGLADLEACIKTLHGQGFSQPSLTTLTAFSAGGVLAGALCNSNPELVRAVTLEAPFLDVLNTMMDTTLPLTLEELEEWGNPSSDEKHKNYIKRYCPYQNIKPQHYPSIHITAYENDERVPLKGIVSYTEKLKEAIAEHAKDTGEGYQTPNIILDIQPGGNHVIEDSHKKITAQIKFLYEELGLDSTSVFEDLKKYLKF
# MIN6 prolif-2 = confirmation of inducers of beta-cell replication in MIN6 cells; shares compounds with MIN6 prolif-1; MIN6 beta-cell proliferation, ATPlite luminescence, 48 h; cells kept in 0.2% serum; scaled between 0.2% and 10% serum; proliferation increase, % at 50 µM; 920 tested, under 10 active; AID 463095;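 active means proliferation increase above 40% at any of the four tested concentrations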
# * marks the source's active call; other numbers are inactive results; · = no result shown. Most compounds without a hit are left out; they make up all but 1.3% or so of the library.
SMILES,UBC13 inh,RAD54 branch,RAD52 inh,DNA FID counter,MIN6 prolif-1,PREPL inhibitor,MIN6 prolif-2
COc1cccc(CN2[C@@H]3CNC[C@H]2[C@H]3c2ccc(-c3ccccc3OC)cc2)c1,·,·,-50,·,·,·,·
C[C@@H]1CCCCO[C@H](CN(C)C(=O)c2ccncc2)[C@H](C)CN([C@H](C)CO)C(=O)c2cc(NC(=O)C3CCCCC3)ccc2O1,·,6,9,·,·,·,·
CCc1nc2ccc(C(=O)Nc3cc(-c4ccccc4)ccc3OC)cn2c1N(C)CCC(C)C,·,2,-98,·,·,·,·
C/C=C/c1ccc(C2[C@@H]3CN(Cc4cc(OC)cc(OC)c4)C[C@H]2N3)cc1 (stereo not given in full),·,·,39,·,·,·,·
C=CCn1c(Cc2c(C)[nH]c3ccccc23)nnc1SCC(=O)NCc1ccc(F)cc1,-3,-3,·,-28,6.9*,-10,-5
OCCC1CN(Cc2c(F)cccc2Cl)CCN1C1CCCC1 (stereo not given),5,0,-11,-3,8.1*,-4,0
CCCCOCCCn1c(-c2ccco2)nc2nc3ccccc3nc21,16,-6,·,-17,7.8*,5,-6
CO[C@H]1CN(C)C(=O)c2ccc(NC(=O)Nc3ccc(Cl)c(Cl)c3)cc2OC[C@H](C)NC[C@H]1C,·,-2,39,·,·,·,·
CN1C(=O)c2cccc3c(Cl)ccc(c23)C1=O,3,15,·,5,6.9*,1,-1
S=c1[nH]nc(-c2ccc3ccccc3n2)n1Cc1ccccc1,5,·,·,-9,8.6*,-26,2
O=C(Nc1ccccc1Br)c1cccc2ccccc12,4,1,-2,·,8.7*,-6,-3
O=C(Nc1cc(F)ccc1F)N[C@H]1C=C[C@H](CC(=O)N2CCc3ccccc3C2)O[C@@H]1CO,·,5,-2,·,·,·,·
CN(C)CC#Cc1ccc([C@@H]2[C@@H](CO)N3CCCCN(CC4CCOCC4)C[C@@H]23)cc1,·,-12,2,·,·,·,·
Cc1ccccc1S(=O)(=O)N1C[C@@H](O)COC[C@H]2O[C@@H](CC(=O)NCc3ccccc3Cl)CC[C@@H]21,·,2,-8,·,·,·,·
CN(C)C(=O)C[C@@H]1CC[C@H]2[C@@H](COc3ccc(NC(=O)C4CCCC4)cc3C(=O)N2C)O1,·,·,5,·,·,·,·
O=[N+]([O-])c1cc(-c2ccccc2)cc([N+](=O)[O-])c1O,·,-4,-11,·,·,·,·
O=C(N/N=C/c1ccccn1)c1ccc2nc[nH]c2c1,-21,0,-11,-1,7.8*,-7,1
CNC[C@H]1Oc2ccc(NC(=O)CCCN(C)C)cc2C(=O)N([C@@H](C)CO)C[C@H]1C,·,-1,28,·,·,·,·
CCN(CC)C(=O)[C@]1(c2ccccc2)C[C@@H]1CN,8,·,·,0,12*,-11,1
COC(=O)c1ccc(NC(=O)c2cc(-c3ccccn3)nc3ccccc23)cc1,-11,11,-10,-3,7.5*,0,2
CCOc1ccc(-n2cnnn2)cc1S(=O)(=O)Nc1c(C)cccc1C,5,-3,2,-9,6.1*,0,1
C[C@@H]1CN([C@@H](C)CO)C(=O)Cc2cc(NC(=O)Cc3ccccc3)ccc2O[C@H]1CN(C)Cc1ccncc1,·,0,4,·,·,·,·
C[C@@H]1CCCCO[C@@H](CN(C)C(=O)CCC(F)(F)F)[C@@H](C)CN([C@@H](C)CO)C(=O)c2cc(NS(C)(=O)=O)ccc2O1,·,2,-10,·,·,·,·
COc1cc(CC(=O)NCCCc2ccccc2)cc(OC)c1OC,9,-4,-7,-18,6.0*,1,-2
Cc1noc(C)c1NC(=O)Nc1ccc2c(c1)CC(=O)N([C@H](C)CO)C[C@H](C)[C@@H](CN(C)S(=O)(=O)c1ccc(F)cc1)O2,·,-14,-5,·,·,·,·
SMILES,UBC13 inh,RAD54 branch,RAD52 inh,DNA FID counter,MIN6 prolif-1,PREPL inhibitor,MIN6 prolif-2
C[C@@H]1CCCCO[C@@H](CN(C)S(C)(=O)=O)[C@@H](C)CN([C@@H](C)CO)C(=O)c2cc(NS(=O)(=O)c3ccc(F)cc3)ccc2O1,·,-9,2,·,·,·,·
CC(=O)Nc1ccc(NC(=O)C(C)OC(=O)c2cccc(S(=O)(=O)N3CCCCCC3)c2)cc1 (stereo not given),-2,5,-5,·,12*,-7,0
CC(C)OP(=O)(c1ccc(N(C)C)cc1)C(O)c1ccc(Br)cc1 (stereo not given),5,·,-8,-42,9.0*,-9,-1
C/C=C/c1ccc([C@H]2[C@@H](CO)N3C(=O)CN(Cc4ccc(C)cc4)C[C@H]23)cc1,·,·,0,·,·,·,·
COc1nc(N(C)C)nc(N(C#N)S(=O)(=O)c2ccc(C)cc2)n1,-5,3,-19,4,5.8*,-3,1
CCOC(=O)c1c2n(c3ccc(O)cc13)CCC2,10,-12,·,2,9.1*,1,0
Cc1cc(NC(=O)CCC(=O)N(Cc2cccs2)C(C)(C)C(=O)NC2CCCCC2)no1,5,-5,-9,-46,6.2*,-2,-1
C/C(=N\NS(=O)(=O)c1ccc(C)cc1)c1cc2ccccc2oc1=O,-4,-7,-31,-13,8.4*,-18,-4
CNC(=S)Nc1ccc([N+](=O)[O-])cc1C,3,3,-2,-3,9.9*,-1,-1
Cc1ccc(C2=CC(c3ccccc3)n3ncnc3N2)cc1 (stereo not given),9,-10,-10,·,12*,4,-6
CC(=O)N(C)C[C@H]1Oc2ncc(C#Cc3cccc(F)c3)cc2C(=O)N([C@@H](C)CO)C[C@H]1C,·,-3,-2,·,·,·,·
CNCCCOc1ccc(C(C)(C)c2ccccc2)cc1,·,·,·,17,·,·,·
N=C(N)c1ccc(Cl)cc1,-9,·,3,-2,0,0,·
Cc1[nH]c2ccccc2c1C(=O)NS(=O)(=O)Nc1ccc(F)cc1,0,·,-6,3,8.8*,-6,-4
CC(=O)Nc1cccc(-c2cnc(N)c(C(=O)c3cccnc3)n2)c1,-18,1,·,·,11*,19,-4
O=C(Nc1ccc(Cl)cc1)N1CCN(c2ccccc2)CC1,6,-18,·,-4,1,15,·
COc1cc(CN2CC3(CCN(C(=O)CN4CCOCC4)CC3)c3c(n(C)c4cc(OC)ccc34)[C@@H]2CO)cc(OC)c1,·,·,-105,·,·,·,·
Oc1cccc(/C=N/n2c(C3CCCCC3)n[nH]c2=S)c1,-2,4,-10,-19,1,-8,·
OC[C@H]1[C@@H](c2ccc(/C=C/c3ccccc3)cc2)[C@@H]2CN(Cc3cccnc3)CCCCN12,·,6,·,·,·,·,·
CN(C)CCCNC(=O)C[C@H]1C=C[C@H](NS(=O)(=O)c2ccc(F)cc2)[C@H](CO)O1,·,-8,3,·,·,·,·
N#Cc1ccc(C(=O)Nn2cnnc2)cc1,10,4,-10,-3,8.2*,-5,-1
CCOC(=O)c1ccccc1OCc1cc(/C=N/n2cncn2)ccc1OC,4,·,·,-14,7.8*,-16,2
CCOn1c(=O)c(-c2cc3ccccc3o2)[n+]([O-])c2ccccc21,4,-10,-183,2,6.8*,1,0
